Laboratory results as given in PubChem BioAssay (Tox21).
Results filed as inconclusive are left out. The source made the active and inactive calls. Unless noted, calls come from the whole dose curve; as a rule, active = well fitted curve in the direction sought with a large enough effect in the repeat runs; inconclusive = weak or mixed curves; inactive = no such curve, though single readings can be large; an effect the other way counts as inactive or inconclusive.

Tests used:
[1] = biological target: Estrogen receptor beta (Homo sapiens) (UniProt Q92731); assay: qHTS assay to identify small molecule antagonists of the estrogen receptor beta (ER-beta) signaling pathway (AID 1259378; active = well fitted inhibition curve with a large enough effect in the signal ratio in the repeat runs, not every such curve was filed as active; the % refers to the signal ratio; note: potency is the fitted concentration of half-maximal effect)
How it was run: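 ER-beta-UAS-bla HEK293T (GripTite) cells in 2% charcoal-stripped FBS medium were preincubated 6 hr at 37C, dosed with compound, then stimulated with 1 nM E2 (final) for 16 hr; beta-lactamase reporter read by B/G FRET fluorescence after 2 hr substrate loading.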

[2] = qHTS assay to identify small molecule agonists of the androgen receptor (AR) signaling pathway in the presence of an antagonist - cell viability counter screen (AID 1259379); note: nearly all actives have a fitted effect of over 25% in size; note: potency is the fitted concentration of half-maximal effect
How it was run: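 Cells: MDA-kb2 (MMTV-luc, AR and GR elements), 3,000/well, 5 hr settle. Added: nilutamide 3.0uM final, then compounds (15 conc.). Incubation: 16 hr, 37C, no CO2. Read-out: CellTiter-Fluor, 1 hr, fluorescence.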

[3] = qHTS assay to identify small molecule agonists of the estrogen receptor beta (ER-beta) signaling pathway - cell viability counter screen (AID 1259380); note: nearly all actives have a fitted effect of over 30% in size; note: potency is the fitted concentration of half-maximal effect
How it was run: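 HEK293T ER-beta-UAS-bla; 2% CS-FBS; 6 hr pre-plate, 16 hr cpd at 37C/5% CO2; LiveBLAzer read first, then CellTiter-Glo 30 min RT, luminescence.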

[4] = qHTS assay to identify small molecule agonists or antagonists of the thyroid stimulating hormone receptor (TSHR) signaling pathway - wild type cell line counter screen (AID 1259384; calls by dose curve)
How it was run: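 Wild-type HEK293 cells were plated 18 h at 37 C/5% CO2, pin-dosed with compound plus Ro20-1724 medium, held 30 min at room temperature, then given cAMP-d2 and anti-cAMP-cryptate; fluorescence was read after 1 h. Fifteen concentrations, triplicate.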

[5] = biological target: Thyrotropin receptor (Homo sapiens) (UniProt P16473); assay: qHTS assay to identify small molecule antagonists of the thyroid stimulating hormone receptor (TSHR) signaling pathway (AID 1259385; calls by dose curve; note: nearly all actives have a fitted effect of over 20% in size; note: potency is the fitted concentration of half-maximal effect)
How it was run: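 TSHR-HEK293 cells were plated and held 18 h at 37C/5% CO2, then given compound plus Ro20-1724 and stimulated with TSH at 1.5 ng/mL final. After 30 min at room temperature, cAMP was detected with cAMP-d2/anti-cAMP-cryptate (1 h) by fluorescence.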

[6] = biological target: Progesterone receptor (Homo sapiens) (UniProt P06401); assay: qHTS assay to identify small molecule antagonists of the progesterone receptor (PR) signaling pathway (AID 1346795; active = well fitted inhibition curve with a large enough effect in the signal ratio in the repeat runs, not every such curve was filed as active; the % refers to the signal ratio; note: potency is the fitted concentration of half-maximal effect)
How it was run: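 PR-UAS-bla HEK293T cells with beta-lactamase reporter under UAS control, in 2% charcoal-stripped FBS, treated with compounds plus 1 nM promegestone (R5020, final) for 16 hr at 37C. Read-out: FRET beta-lactamase substrate fluorescence after 2 hr at room temperature.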

[7] = qHTS assay to identify small molecule antagonists of the progesterone receptor (PR) signaling pathway - cell viability counter screen (AID 1346798); note: nearly all actives have a fitted effect of over 50% in size; note: potency is the fitted concentration of half-maximal effect
How it was run: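 PR-UAS-bla HEK293T cells, 3,000/well in 2% charcoal-stripped FBS medium, dosed with compounds plus R5020 agonist and incubated 16 h at 37C. Viability then measured in the same wells by CellTiter-Glo luminescence after 30 min at RT.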

[8] = qHTS assay to identify small molecule agonists of the TGF-beta/Smad signaling pathway - cell viability counter screen (AID 1346829); note: nearly all actives have a fitted effect of over 45% in size; note: potency is the fitted concentration of half-maximal effect
How it was run: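 Tox21 qHTS format: SBE-bla HEK 293T cells treated with DMSO-dissolved compounds for 5 hr; CellTiter-Glo luminescence after 30 min at room temperature.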

[9] = qHTS assay to identify small molecule agonists of the TGF-beta/Smad signaling pathway (AID 1346859; active = well fitted activation curve with a large enough effect in the signal ratio in the repeat runs, not every such curve was filed as active; the % refers to the signal ratio; note: potency is the fitted concentration of half-maximal effect; for activation: series mostly up to about 77 µM)
How it was run: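 SBE-bla HEK293T cells plated overnight, then compound exposure for 5 h at 37 C. Beta-lactamase reporter read with LiveBLAzer B/G FRET substrate after 2 h at room temperature, fluorescence at 405 nm excitation, 460/530 nm emission.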

[10] = biological target: Thyrotropin-releasing hormone receptor (Homo sapiens) (UniProt P34981); assay: qHTS assay to identify small molecule antagonists of the thyrotropin-releasing hormone receptor (TRHR) signaling pathway (AID 1346877; active = well fitted inhibition curve with a large enough effect in the repeat runs, not every such curve was filed as active; note: potency is the fitted concentration of half-maximal effect)
How it was run: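 Intracellular calcium fluorescence, read kinetically every second over 3 min, reports TRH-evoked signalling in HEK293 cells carrying TRHR. Test compounds were added 5 min ahead of a 1 nM TRH challenge.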

[11] = biological target: Thyrotropin-releasing hormone receptor (Homo sapiens) (UniProt P34981); assay: qHTS assay to identify small molecule agonists of the thyrotropin-releasing hormone receptor (TRHR) signaling pathway (AID 1346891; calls by dose curve; note: potency is the fitted concentration of half-maximal effect; for activation: series mostly up to about 58 µM)
How it was run: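 HEK293 cells expressing TRHR plated 18 h at 37 C/5% CO2, calcium dye-loaded 2 h at 37 C, then compound added (agonist mode); kinetic calcium fluorescence read 3 min at 1 s intervals; 15 concentrations in triplicate.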

[12] = Human pregnane X receptor (PXR) small molecule agonists, qHTS cell viability counter screen (AID 1346977); note: nearly all actives have a fitted effect of over 50% in size; note: potency is the fitted concentration of half-maximal effect
How it was run: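 PXR-Luc HepG2 cells (2,000/well, 5% charcoal-stripped FBS) preincubated 5 hr, then exposed to compounds 24 hr at 37 C. Viability read in the same wells by CellTiter-Fluor fluorescence, reagent added at 23 hr, 1 hr incubation.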

[13] = biological target: Androgen receptor (Homo sapiens) (UniProt P10275); assay: qHTS assay to identify small molecule agonists of the androgen receptor (AR) signaling pathway in the presence of an antagonist (AID 1259381; calls by dose curve; note: nearly all actives have a fitted effect of over 15% in size)
How it was run: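 MDA-kb2 cells, 3,000/well, rested 5hr at 37C/0% CO2 → nilutamide 3.0uM final or buffer → compounds, 15 conc. → 16hr at 37C → ONE-Glo, 30min RT → luminescence.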

[14] = qHTS assay to identify small molecule antagonists of the estrogen receptor beta (ER-beta) signaling pathway - cell viability counter screen (AID 1259382); note: nearly all actives have a fitted effect of over 55% in size; note: potency is the fitted concentration of half-maximal effect
How it was run: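 Cells: ER-beta-UAS-bla HEK293T, 2,000/well, 2% CS-FBS, 6 hr settle. Cpd + E2 (1nM final), 16 hr, 37C/5% CO2. Bla FRET substrate 2 hr RT, then CellTiter-Glo 30 min RT, luminescence.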

[15] = biological target: Estrogen receptor (Homo sapiens) (UniProt P03372); assay: qHTS assay to identify small molecule agonists of the estrogen receptor alpha (ER-alpha) signaling pathway in the presence of an antagonist (AID 1259383; calls by dose curve; note: top concentration of the series differs between compounds; nearly all actives have a fitted effect of over 15% in size)
How it was run: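 VM7Luc4E2, endog. ER-alpha + 4×ERE-luc; charcoal-stripped FBS, phenol red-free, 5 d; 24hr plating; +10.0nM ICI-182,780 (final); cpds 15 conc, 22hr, 37C/5% CO2; ONE-Glo luminescence.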

[16] = qHTS assay to identify small molecule antagonists of the TGF-beta/Smad signaling pathway - cell viability counter screen (AID 1346824); note: nearly all actives have a fitted effect of over 50% in size; note: potency is the fitted concentration of half-maximal effect
How it was run: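 SBE-bla HEK 293T cells were plated overnight at 37 C, then given compounds in DMSO plus TGF-beta1 (added as 0.25 ng/mL solution) for 5 hr. After the bla read, CellTiter-Glo was added to the same wells and luminescence read after 30 min at room temperature.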

[17] = qHTS assay to identify small molecule agonists of the estrogen receptor alpha (ER-alpha) signaling pathway in the presence of an antagonist - cell viability counter screen (AID 1259386);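 note: series mostly up to about 92 µM; cells exposed to compounds for 22 h at 37 °C before the viability read; nearly all actives have a fitted effect of over 30% in size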
How it was run: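 VM7Luc4E2, stripped-serum pre-culture 5 d; 24hr plating; +ICI-182,780 10.0nM final; cpds 15 conc, 22hr, 37C/5% CO2; CellTiter-Fluor added at 21hr, fluorescence 1hr later.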

[18] = biological target: Progesterone receptor (Homo sapiens) (UniProt P06401); assay: qHTS assay to identify small molecule agonists of the progesterone receptor (PR) signaling pathway (AID 1346784; calls by dose curve; note: nearly all actives have a fitted effect of over 30% in size)
How it was run: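 PR-UAS-bla HEK 293T cells (beta-lactamase reporter under UAS) in 2% charcoal-stripped FBS, dosed with 23 nL compound after 6 hr, incubated 16hr at 37C. LiveBLAzer B/G FRET substrate added, fluorescence read after 2 hours.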

[19] = qHTS assay to identify small molecule agonists of the progesterone receptor (PR) signaling pathway - cell viability counter screen (AID 1346799; calls by dose curve; note: nearly all actives have a fitted effect of over 45% in size)
How it was run: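 Counter screen in the PR-UAS-bla HEK293T wells (2% charcoal-stripped FBS, 16 h compound exposure at 37 C) after the bla read. CellTiter-Glo added, 30 min at room temperature, luminescence read as cell viability.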

Measured: Potency

Chain of Androgen receptor (Homo sapiens) (P10275 whole entry, looked up): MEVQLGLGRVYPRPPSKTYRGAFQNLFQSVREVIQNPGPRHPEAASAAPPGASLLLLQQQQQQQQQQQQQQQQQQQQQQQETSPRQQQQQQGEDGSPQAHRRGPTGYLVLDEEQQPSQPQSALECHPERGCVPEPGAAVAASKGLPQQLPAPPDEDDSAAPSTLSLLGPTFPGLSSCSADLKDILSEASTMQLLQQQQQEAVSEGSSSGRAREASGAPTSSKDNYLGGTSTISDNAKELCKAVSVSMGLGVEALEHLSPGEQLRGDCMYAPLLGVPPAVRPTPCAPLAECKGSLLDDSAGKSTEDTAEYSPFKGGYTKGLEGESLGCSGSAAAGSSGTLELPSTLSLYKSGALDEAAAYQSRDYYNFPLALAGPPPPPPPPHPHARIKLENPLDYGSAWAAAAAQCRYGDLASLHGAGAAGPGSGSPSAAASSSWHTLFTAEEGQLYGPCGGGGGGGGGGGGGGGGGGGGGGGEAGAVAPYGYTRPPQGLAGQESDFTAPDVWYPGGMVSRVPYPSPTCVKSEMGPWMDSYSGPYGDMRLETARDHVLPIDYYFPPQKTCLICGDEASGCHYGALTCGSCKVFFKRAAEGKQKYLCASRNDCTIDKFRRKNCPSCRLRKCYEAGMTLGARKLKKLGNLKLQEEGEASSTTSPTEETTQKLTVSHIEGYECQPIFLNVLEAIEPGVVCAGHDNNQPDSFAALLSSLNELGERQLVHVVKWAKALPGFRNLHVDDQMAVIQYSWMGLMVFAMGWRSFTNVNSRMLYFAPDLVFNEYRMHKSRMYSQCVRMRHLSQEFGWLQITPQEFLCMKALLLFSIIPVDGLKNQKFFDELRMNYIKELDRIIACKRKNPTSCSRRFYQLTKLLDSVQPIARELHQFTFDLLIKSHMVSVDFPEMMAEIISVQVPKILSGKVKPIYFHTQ
Chain of Thyrotropin-releasing hormone receptor (Homo sapiens) (P34981 whole entry, looked up): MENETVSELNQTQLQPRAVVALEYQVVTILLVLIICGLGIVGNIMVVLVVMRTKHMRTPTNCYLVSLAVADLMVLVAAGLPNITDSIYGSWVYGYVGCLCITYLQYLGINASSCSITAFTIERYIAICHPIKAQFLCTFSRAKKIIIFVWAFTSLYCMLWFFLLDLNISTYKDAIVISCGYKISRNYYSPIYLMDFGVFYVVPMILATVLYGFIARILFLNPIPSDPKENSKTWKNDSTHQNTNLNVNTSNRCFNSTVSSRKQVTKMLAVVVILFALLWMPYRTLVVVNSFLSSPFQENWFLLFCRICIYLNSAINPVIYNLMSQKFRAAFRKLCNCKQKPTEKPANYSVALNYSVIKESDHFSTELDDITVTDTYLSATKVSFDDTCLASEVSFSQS
Chain of Thyrotropin receptor (Homo sapiens) (P16473 whole entry, looked up): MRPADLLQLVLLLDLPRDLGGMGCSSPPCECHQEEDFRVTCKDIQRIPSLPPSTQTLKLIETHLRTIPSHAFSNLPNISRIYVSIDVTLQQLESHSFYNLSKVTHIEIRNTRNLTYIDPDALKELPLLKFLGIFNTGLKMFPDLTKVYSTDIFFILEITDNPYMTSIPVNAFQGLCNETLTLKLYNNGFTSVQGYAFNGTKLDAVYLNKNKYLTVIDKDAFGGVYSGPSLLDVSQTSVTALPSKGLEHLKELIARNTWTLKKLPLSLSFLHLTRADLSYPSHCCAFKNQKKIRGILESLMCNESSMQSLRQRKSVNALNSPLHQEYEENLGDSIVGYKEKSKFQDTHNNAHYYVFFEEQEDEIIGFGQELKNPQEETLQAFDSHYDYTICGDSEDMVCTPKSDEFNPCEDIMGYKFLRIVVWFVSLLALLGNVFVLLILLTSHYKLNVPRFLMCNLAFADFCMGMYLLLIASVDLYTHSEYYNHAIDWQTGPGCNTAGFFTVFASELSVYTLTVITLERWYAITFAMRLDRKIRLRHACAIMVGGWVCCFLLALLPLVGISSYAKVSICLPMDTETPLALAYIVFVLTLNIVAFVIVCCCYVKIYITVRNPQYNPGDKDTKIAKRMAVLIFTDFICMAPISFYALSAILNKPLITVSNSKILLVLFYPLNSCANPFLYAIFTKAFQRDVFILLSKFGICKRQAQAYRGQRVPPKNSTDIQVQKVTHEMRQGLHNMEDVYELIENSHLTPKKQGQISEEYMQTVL
Chain of Estrogen receptor beta (Homo sapiens) (Q92731 whole entry, looked up): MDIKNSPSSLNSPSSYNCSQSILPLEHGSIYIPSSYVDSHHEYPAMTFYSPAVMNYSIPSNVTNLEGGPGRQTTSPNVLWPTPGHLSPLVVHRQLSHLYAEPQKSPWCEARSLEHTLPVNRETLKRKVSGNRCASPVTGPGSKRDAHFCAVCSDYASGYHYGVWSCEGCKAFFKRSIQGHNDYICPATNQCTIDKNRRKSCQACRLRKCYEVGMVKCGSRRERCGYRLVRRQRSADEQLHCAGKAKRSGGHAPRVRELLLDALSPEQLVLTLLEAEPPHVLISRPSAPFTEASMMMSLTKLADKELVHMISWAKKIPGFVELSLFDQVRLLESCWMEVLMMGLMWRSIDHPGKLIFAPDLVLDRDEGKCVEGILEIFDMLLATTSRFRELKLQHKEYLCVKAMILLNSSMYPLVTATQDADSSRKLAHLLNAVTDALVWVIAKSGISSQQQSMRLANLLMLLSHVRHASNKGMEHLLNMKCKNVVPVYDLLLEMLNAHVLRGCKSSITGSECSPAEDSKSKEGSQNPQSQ
Chain of Progesterone receptor (Homo sapiens) (P06401 whole entry, looked up): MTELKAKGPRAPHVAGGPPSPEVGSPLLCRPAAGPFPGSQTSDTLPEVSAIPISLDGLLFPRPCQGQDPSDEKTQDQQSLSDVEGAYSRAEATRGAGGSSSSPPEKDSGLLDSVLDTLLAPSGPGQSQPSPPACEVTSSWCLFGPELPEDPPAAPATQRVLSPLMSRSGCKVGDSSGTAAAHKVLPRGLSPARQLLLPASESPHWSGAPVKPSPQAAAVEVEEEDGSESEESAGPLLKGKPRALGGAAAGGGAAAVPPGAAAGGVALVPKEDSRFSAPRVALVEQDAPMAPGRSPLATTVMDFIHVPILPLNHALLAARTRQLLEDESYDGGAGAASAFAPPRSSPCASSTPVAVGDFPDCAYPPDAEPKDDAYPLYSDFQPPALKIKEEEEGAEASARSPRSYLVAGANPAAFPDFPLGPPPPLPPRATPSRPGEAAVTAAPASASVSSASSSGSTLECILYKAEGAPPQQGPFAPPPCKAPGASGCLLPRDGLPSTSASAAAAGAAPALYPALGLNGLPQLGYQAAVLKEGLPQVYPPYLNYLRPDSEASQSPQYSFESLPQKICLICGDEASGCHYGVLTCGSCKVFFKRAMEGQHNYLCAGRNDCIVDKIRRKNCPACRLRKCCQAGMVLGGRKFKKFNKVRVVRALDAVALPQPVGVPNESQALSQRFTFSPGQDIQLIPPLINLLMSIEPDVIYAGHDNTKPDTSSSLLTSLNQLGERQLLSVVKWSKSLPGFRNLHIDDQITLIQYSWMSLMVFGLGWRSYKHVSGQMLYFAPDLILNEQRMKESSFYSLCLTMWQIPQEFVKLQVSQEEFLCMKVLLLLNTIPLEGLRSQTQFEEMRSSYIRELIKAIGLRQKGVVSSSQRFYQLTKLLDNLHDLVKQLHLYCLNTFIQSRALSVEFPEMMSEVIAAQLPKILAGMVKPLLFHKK
Chain of Estrogen receptor (Homo sapiens) (P03372 whole entry, looked up): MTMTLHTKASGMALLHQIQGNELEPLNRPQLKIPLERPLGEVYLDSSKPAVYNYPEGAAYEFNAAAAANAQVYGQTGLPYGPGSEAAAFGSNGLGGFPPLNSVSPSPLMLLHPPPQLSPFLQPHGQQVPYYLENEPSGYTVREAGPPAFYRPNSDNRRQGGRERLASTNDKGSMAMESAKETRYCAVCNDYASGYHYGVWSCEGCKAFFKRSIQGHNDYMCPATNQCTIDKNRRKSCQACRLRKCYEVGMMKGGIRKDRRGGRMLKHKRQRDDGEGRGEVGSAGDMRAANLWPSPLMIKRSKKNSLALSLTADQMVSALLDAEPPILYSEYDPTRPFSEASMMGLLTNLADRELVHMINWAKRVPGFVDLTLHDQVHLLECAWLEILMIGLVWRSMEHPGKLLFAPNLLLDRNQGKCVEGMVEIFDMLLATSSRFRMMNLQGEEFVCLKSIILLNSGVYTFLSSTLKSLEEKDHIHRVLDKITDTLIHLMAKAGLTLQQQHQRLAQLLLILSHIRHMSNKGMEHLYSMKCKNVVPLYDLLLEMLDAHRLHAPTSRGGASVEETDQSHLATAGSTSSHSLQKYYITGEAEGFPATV

CNC(=O)c1cc(Oc2ccc(NC(=O)Nc3ccc(Cl)c(C(F)(F)F)c3)cc2)ccn1
inactive: [4] | [5] | [8] | [9] | [10] | [11]
active: [1] 9.44 µM | [2] 29.8 µM | [3] 29.8 µM | [6] 11.9 µM | [7] 33.5 µM | [12] 23.7 µM

CCCOc1sc(C(=O)N2CCC(c3cc(CN)ccc3F)CC2)c(C)c1Br
inactive: [13] | [15] | [4]
active: [2] 56 µM | [3] 28.1 µM | [14] 25 µM | [5] 56 µM | [7] 25 µM | [16] 50.4 µM | [8] 44.9 µM | [10] 27.6 µM | [11] 31.8 µM | [12] 28.1 µM

O=Cc1ccc(F)cc1
inactive: [2] | [3] | [13] | [14] | [15] | [4] | [5] | [17] | [18] | [6] | [7] | [19] | [16] | [9] | [10] | [11] | [12]

CC(=O)C=O
inactive: [1] | [3] | [14] | [17] | [18] | [6] | [16] | [8] | [9] | [12]

CCOC(=O)C1=C(C)NC(C)=C(C(=O)OCC)C1c1ccccc1/C=C/C(=O)OC(C)(C)C
inactive: [1] | [13] | [14] | [4] | [5] | [17] | [16] | [8] | [10] | [11]
active: [3] 23.7 µM | [6] 26.6 µM | [9] 23.9 µM

NC(=O)c1ccccc1N
inactive: [2] | [3] | [13] | [14] | [4] | [5] | [17] | [18] | [6] | [7] | [19] | [16] | [8] | [9] | [10] | [11] | [12]

OCCCCl
inactive: [2] | [3] | [13] | [14] | [15] | [4] | [5] | [17] | [18] | [6] | [16] | [8] | [9] | [10] | [11] | [12]

CCCC(O)C(O)CO (centres undefined)
inactive: [1] | [2] | [13] | [14] | [4] | [5] | [17] | [6] | [7] | [19] | [16] | [8] | [9] | [10] | [11] | [12]

C=CC(=O)OCCC#N
inactive: [1] | [2] | [14] | [4] | [5] | [17] | [6] | [7] | [16] | [8] | [9] | [10] | [11] | [12]

C=C[C@](C)(O)CC[C@@H]1[C@@]2(C)CCCC(C)(C)[C@@H]2CC[C@@]1(C)O
inactive: [15] | [4] | [5] | [17] | [8] | [9]
active: [1] 27.3 µM | [3] 48.6 µM | [14] 61.1 µM

COc1cccc(OC)c1O
inactive: [1] | [2] | [3] | [14] | [4] | [5] | [17] | [18] | [6] | [7] | [19] | [16] | [8] | [9] | [10] | [11] | [12]

Cc1cccc(N(C)C)c1
inactive: [1] | [2] | [3] | [13] | [14] | [4] | [5] | [17] | [6] | [7] | [8] | [9] | [12]

CC(C)OC(=O)c1cc(C(=O)OC(C)C)cc([N+](=O)[O-])c1
inactive: [1] | [2] | [14] | [4] | [5] | [17] | [18] | [8] | [9] | [10] | [11]

CCC1CCCCC1
inactive: [2] | [3] | [13] | [14] | [4] | [5] | [17] | [18] | [6] | [16] | [8] | [9] | [10] | [11] | [12]

CCCCCCCOC(=O)c1ccccc1C(=O)OCCCCCCC
inactive: [2] | [3] | [13] | [14] | [15] | [4] | [5] | [17] | [18] | [6] | [19] | [16] | [8] | [9] | [10] | [11]
